Vif imaging = HIV Vif self-association inhibitors, primary screen, imaging, HEK293T, single point | inhibition, % at 7.49 µM | hit rate 0.35% among 340,000 | HEK293T cells, Vif self-association by quenched fluorescence, 24 h; in the data active = inhibition above about 50%, passing the limit was not always enough
Wnt bcat act = Wnt/beta-catenin pathway activators, primary screen, cell-based, plate reader, single point; Wnt/beta-catenin reporter cell assay, activator; activation, % at 9.35 µM; hit rate 1.2% among 300,000; AID 743398, 2014; in the data active = activation above about 30%, passing the limit was not always enough;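 also: 0% = neutral control wells and 100% = positive control wells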
PvdQ acylase = P. aeruginosa PvdQ acylase inhibitors, primary screen, biochemical, fluorescence, plate reader and imaging, single point; PvdQ acylase [Pseudomonas aeruginosa LESB58]; purified PvdQ acylase; inhibition, % at 10 µM; hit rate 0.063% among 340,000; AID 488965, 2010; in the data active = inhibition above about 30%, passing the limit was not always enough;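 also: 0% = vehicle neutral wells and 100% = reference inhibitor wells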
Glyco luc inh = increase of ERlucT glycosylation luciferase signal, primary screen, N-linked glycosylation inhibitor project, D54 ERlucT cells, luminescence, set 2. D54 ERlucT glycosylation luciferase reporter, 24 h; percent of 100 nM tunicamycin response. reporter increase, % at 12.5 µM. hit rate 0.23% among 360,000;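 active = mean luciferase reporter signal, scaled so untreated is 0 and the glycosylation-blocking control 100, at or above a set limit in every replicate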;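 also: luciferase carries N-glycosylation sites so blocking glycosylation raises the light; 0% = median of neutral control wells and 100% = median of 100 nM tunicamycin wells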
MITF TRPM1 HTS = activators of MITF-driven TRPM1 promoter reporter, primary screen, cell-based, SK-MEL-5, luciferase, single point; SK-MEL-5 TRPM1-promoter luciferase, 24 h; % of positive control, neutral wells = 0; hit rate 0.75% among 300,000; activation, % at 12.5 µM;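 active = mean activation of at least 80% with every replicate also reaching 80%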;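 also: 0% = neutral control wells and 100% = parthenolide positive control wells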
esBAF inh = Bmi1 luciferase reporter increase in mESCs, primary screen, esBAF inhibitor project, mouse ES cells, Bmi1 luciferase knock-in, single point | 24 h; 100% = twice the neutral-well signal | reporter increase, % at 12.5 µM | hit rate 2% among 350,000 | AID 602393, 2012; in the data active = activation above about 40%;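 also: 0% = median of the plate's neutral control wells and 100% = double that signal; a rise in the Bmi1 reporter signal indicates esBAF inhibition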
The depositor's hits bear a star; ? = inconclusive; · = no result shown; + = active, no number. Only some compounds are listed: those with a hit (about 2.9% of all), similar ones and a draw of the others.

SMILES	Vif imaging	Wnt bcat act	PvdQ acylase	Glyco luc inh	MITF TRPM1 HTS	esBAF inh
Nc1ncnc2c1ncn2C1OC(COP(=O)(O)O)C(O)C1O (stereo not drawn)	66*	3	-6	2	14	3
Cn1cccc1C(=O)OCc1cc(Cl)cc2c1OCOC2	-5	73*	-6	0	69	37
CC(C)CC#Cc1ccc2c(c1)O[C@@H](CN(C)Cc1ccccn1)[C@H](C)CN([C@H](C)CO)S2(=O)=O	·	·	·	·	·	3
CCCNC(=O)Nc1ccc2c(c1)C(=O)N(C)C[C@@H](OC)[C@@H](C)CN(Cc1ccc(-c3ccccn3)cc1)[C@@H](C)CO2	·	·	·	·	·	6
CCCC1(C)Nc2ccccc2-c2nc3ccccc3n21 (stereo not drawn)	-10	·	-11	3	77	67*
N#Cc1ccccc1NC(=O)CSc1nccn1CCc1ccccc1	-4	·	-7	-2	52	56*
O=C(Nc1ccc(N2CCCC2)c(Cl)c1)c1cccnc1	-19	7	-8	-1	?	49*
O=S(=O)(Nc1cccc(-c2ccc(N3CCCCCC3)nn2)c1)c1ccccc1Cl	-1	5	-8	-3	3	44*
C[C@@H]1CN([C@@H](C)CO)C(=O)c2cc(NC(=O)C3CCCCC3)ccc2O[C@H]1CN(C)S(=O)(=O)c1cn(C)cn1	·	·	·	·	·	0
COc1ccc2nc(-c3ccc(N)cc3)[nH]c2c1	-3	69*	-16	-2	-30	-46
COc1ccccc1CNC(=O)COc1ccccc1C(=O)c1cnn(-c2ccccc2)c1	-1	58*	-6	-4	89*	75*
CC(=O)c1ccc(Nc2ccc(-c3ccccc3C)nn2)cc1	-8	39*	7	-2	85*	83*
CS(=O)(=O)N1[C@@H]2c3cccc(=O)n3C[C@H]1[C@H](CO)[C@H]2C(=O)NCc1ccccc1	·	·	·	·	·	6
Cc1ccc(Nc2nc(COC(=O)C3CC3)cs2)cc1	5	8	-15	-3	?	49*
COc1ccc(C2CC(=O)c3c(O)cc(O)cc3O2)cc1O (stereo not drawn)	-5	17	-1	-2	57	52*
C[C@@H]1CCCCO[C@H](CN(C)Cc2ccccc2)[C@@H](C)CN([C@@H](C)CO)C(=O)c2cc(NC(=O)Nc3ccccc3)ccc2O1	·	·	·	·	·	-1
COC(=O)c1cc(/C=C/c2ccccc2)on1	2	·	54*	1	·	-3
c1ccc2c(Cn3nnc4ccccc43)cccc2c1	·	·	2	-1	-11	-5
CNC(=O)CSc1nc(N)c2c3c(sc2n1)CCC3	·	·	4	7	4	-6
CCOc1ccc(N(CC(=O)Nc2ccc(C)cc2)S(C)(=O)=O)cc1	2	17	-13	2	66	80*
COc1ccc(S(=O)(=O)N(C)C[C@@H]2Oc3c(NS(=O)(=O)c4ccccc4)cccc3C(=O)N([C@H](C)CO)C[C@@H]2C)cc1	·	·	·	·	·	-1
COc1ccc(C2CC(=O)c3cc(OC)ccc3O2)cc1 (stereo not drawn)	-8	-1	-13	-2	45	52*
CC(C)(C)c1csc(NC(=O)c2ccncc2)n1	-17	1	-8	-1	-8	·
Cc1cccn2cc(-c3ccc(F)cc3)nc12	9	55*	0	-16	-2	1
COc1ccc(CNC(=O)C[C@@H]2C[C@H]3c4cc(NC(=O)CN(C)C)ccc4O[C@H]3[C@H](CO)O2)cc1	·	·	·	·	·	-2
SMILES	Vif imaging	Wnt bcat act	PvdQ acylase	Glyco luc inh	MITF TRPM1 HTS	esBAF inh
Cc1ccc(S(=O)(=O)N2CCCCC2)cc1NC(=O)CSc1ncccn1	54*	0	-5	0	5	0
O=C(N/N=C\c1ccc(Cl)s1)c1cccs1	·	·	-9	8	7	72*
O=C1CSc2ccc(C(=O)NCCC3=CCCCC3)cc2N1	-3	19	-8	-1	30	50*
CCCc1nnc(NC(=O)c2cccc(OC)c2)s1	-7	18	-13	0	86*	36
O=C(N[C@@H]1C=C[C@H](CC(=O)N2CCCCC2)O[C@@H]1CO)c1ccccn1	·	·	·	·	·	-2
O=C1c2ccccc2CN1CCSC(=S)N1CCOCC1	5	41*	2	-4	54	·
CN1C(=O)c2cc(NC(=O)c3ccccc3Cl)ccc2OC[C@H]2O[C@H](CC(=O)O)CC[C@@H]21	·	·	·	·	·	-1
Cc1cc(C(=O)C(C)Sc2cccc[n+]2[O-])c(C)n1-c1ccc(Cl)cc1 (stereo not drawn)	-6	6	-15	-8	20	62*
Cc1cc(C)c2sc(NC(=O)c3ccc([N+](=O)[O-])o3)nc2c1	-11	-1	-16	44*	·	27
CC(C)CC#Cc1ccc2c(c1)O[C@@H](CN(C)C(=O)Cc1ccccn1)[C@H](C)CN([C@H](C)CO)S2(=O)=O	·	·	·	·	·	5
COc1cccc(-c2ccc3c(c2)[C@H]2[C@H](CCN2C(=O)CN2CCOCC2)[C@@H](CO)N3)c1	·	·	·	·	·	-6
O=C(NCc1ccccc1)[C@H]1[C@H](CO)[C@H]2Cn3c(cccc3=O)[C@@H]1N2C(=O)CC1CC1	·	·	·	·	·	2
Cc1csc(NC(=O)c2cc3c(s2)-c2ccccc2OC3)n1	-29	?	-13	-4	7	86*
COc1ccc(C2CC(c3ccc4ccccc4c3)=NN2C(=O)CNC2CCCCC2)cc1 (stereo not drawn)	3	-2	-2	0	0	·
COc1cccc(-c2cc(=O)c3cc(NC(=O)c4ccccc4)ccc3[nH]2)c1	194*	-12	5	18	-18	-43
Nc1nn(-c2ccccc2)c(N)c1N=Nc1ccccc1F	·	8	3	1	-7	·
Fc1ccc(Nc2nc3ccccc3s2)cc1	0	-1	-3	-1	67	46*
COc1cc(CNc2ccc3[nH]c(=O)[nH]c3c2)ccc1OCc1ccccc1	1	26	-1	-3	·	25
O=[N+]([O-])c1ccc(NN=Cc2cccc(O)c2)nc1	-7	-3	-3	-4	72	30
Oc1ccc(/C=N/N=C/c2ccc(O)cc2)cc1	13	-2	5	0	27	27
O=C(C[C@@H]1CC[C@@H]2[C@H](COC[C@@H](O)CN2C(=O)Nc2ccccc2)O1)NCc1ccccc1F	·	·	·	·	·	2
O=CNc1ccc2c3c(cccc13)-c1ccccc1-2	56*	1	-11	1	17	28
CCOC(=O)c1c(-c2ccccc2)nc2ccc(C)cn12	-12	47*	-17	0	43	47*
